Bioassay records: PubChem BioAssay, several laboratories
BH1578 lux ind: induces V. cholerae light production without autoinducers | AID 588436 | activation, % at 18.7 µM | actives 0.16% (n = 350,000) | V. cholerae BH1578 lux reporter, luminescence, 6 h; in the data active = activation mostly above about 9.7%, no sharp cut-off
GDH-TPI counter-1: counter-screen for M. tuberculosis FBA inhibitors: GDH-TPI coupled enzymes; inhibition, % at 4.8 µM; AID 588335; GDH-TPI coupled enzyme counterscreen, NADH absorbance; actives 1.2% (n = 360,000);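 also: 0% = DMSO wells and 100% = wells lacking the enzyme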
FBA Mtb inh: inhibits M. tuberculosis FBA enzyme. inhibition, % at 1 µM. AID 588726. purified M. tuberculosis FBA, fluorescence read-out. actives 2.3% (n = 360,000); in the data active = inhibition above about 27%;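 also: 0% = vehicle and 100% = reference inhibitor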
Target sequence (P9WQA3 whole entry, looked up): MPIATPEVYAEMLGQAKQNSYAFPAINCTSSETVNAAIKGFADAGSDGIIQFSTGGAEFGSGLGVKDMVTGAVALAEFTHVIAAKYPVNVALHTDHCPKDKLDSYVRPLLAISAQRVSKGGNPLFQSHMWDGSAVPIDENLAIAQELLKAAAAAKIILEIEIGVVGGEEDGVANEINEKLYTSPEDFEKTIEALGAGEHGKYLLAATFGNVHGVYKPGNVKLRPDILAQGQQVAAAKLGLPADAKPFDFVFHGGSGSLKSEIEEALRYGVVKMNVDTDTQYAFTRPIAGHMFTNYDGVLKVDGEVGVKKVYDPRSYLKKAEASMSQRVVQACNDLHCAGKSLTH
CCHFV vOTU inh: CCHFV vOTU protease inhibition. AID 651958. inhibition, % at 11.5 µM. actives 0.55% (n = 370,000). Pep-AMC fluorescence; also: 0% = vehicle wells with enzyme and 100% = no enzyme wells
Mtb FBA confirm: Mtb FBA inhibition, confirmed; actives 78% (n = 5,600); shares compounds with FBA Mtb inh; inhibition, % at 1 µM; purified M. tuberculosis FBA, fluorescence read-out; in the data active = inhibition above about 27%;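 also: 0% = vehicle wells and 100% = reference inhibitor wells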
GDH-TPI counter-2: GDH-TPI inhibition counter-screen for FBA inhibitors; actives 81% (n = 5,600); AID 652141; GDH-TPI coupled enzyme counterscreen, fluorescence; inhibition, % at 1 µM; shares compounds with FBA Mtb inh; in the data active = inhibition above about 10%
* = called active by the depositor. A selection: hits, their analogues and other compounds. The true share with any hit is near 3.9%. Rule as the data show it, unless noted: active = inhibition above about 30%; inactive = the rest.

Results for CN(C)CCCNC(=O)C[C@H]1C[C@H](C(=O)N2CCOCC2)[C@@]2(C)c3[nH]c4cc(-c5ccco5)ccc4c3CCN2C1=O ?
BH1578 lux ind: 0; GDH-TPI counter-1: 12; FBA Mtb inh: 33*; CCHFV vOTU inh: -25; Mtb FBA confirm: 135*; GDH-TPI counter-2: 110*

Results for CCN(CC)CCN1C(=O)c2oc3ccccc3c(=O)c2C1c1ccccc1 (stereo not given) ?
BH1578 lux ind: 0; GDH-TPI counter-1: 7; FBA Mtb inh: 2

Results for CCNC(=O)C1(C)CCN(C(=O)c2ccc3ccccc3c2)C1 (stereo not given) ?
BH1578 lux ind: 0; GDH-TPI counter-1: 5; FBA Mtb inh: -2; CCHFV vOTU inh: 10

How did O=C(CO)N/N=C/c1cccc(Cl)c1Cl do in these assays?
BH1578 lux ind: inactive; GDH-TPI counter-1: -2; FBA Mtb inh: 1; CCHFV vOTU inh: 1

Results for CCOC(=O)c1c(C)[nH]c(C(=O)N/N=C\c2ccccc2O)c1C ?
BH1578 lux ind: -1; GDH-TPI counter-1: 29; FBA Mtb inh: 2; CCHFV vOTU inh: 1

How did Cc1cc(S(=O)(=O)NC[C@H]2O[C@@H](n3ccc(N)nc3=O)[C@H](O)[C@@H]2O)c(C)s1 do in these assays?
BH1578 lux ind: 0; GDH-TPI counter-1: -5; FBA Mtb inh: 0; CCHFV vOTU inh: -4

Results for CCN1CC2(COC(=O)c3ccccc3N)CCC(OC)C34C5CC6C(OC)CC(O)(C5C6OC)C(O)(C(OC)C23)C14 (stereo not given) ?
BH1578 lux ind: 6; GDH-TPI counter-1: 2; FBA Mtb inh: 36*; Mtb FBA confirm: -3; GDH-TPI counter-2: -6

How did Cc1ccc(CNc2oc(-c3ccco3)nc2C#N)cc1 do in these assays?
BH1578 lux ind: 0; GDH-TPI counter-1: 16; FBA Mtb inh: 54*; CCHFV vOTU inh: -12; Mtb FBA confirm: 3; GDH-TPI counter-2: 4

Results for COc1ccccc1CNc1cncnc1 ?
BH1578 lux ind: -2; GDH-TPI counter-1: 10; FBA Mtb inh: 4; CCHFV vOTU inh: -18

How did CCOC(=O)c1oc2nc3c(cc2c1N)CCCC3 do in these assays?
BH1578 lux ind: 1; GDH-TPI counter-1: -10; FBA Mtb inh: 25; CCHFV vOTU inh: -8

How did COC(=O)c1ccc2c(=O)sc(N3CCC(C(N)=O)CC3)nc2c1 do in these assays?
BH1578 lux ind: 0; GDH-TPI counter-1: -2; FBA Mtb inh: 40*; CCHFV vOTU inh: -59; Mtb FBA confirm: 72*; GDH-TPI counter-2: 61*

What do the screens show for `COc1cc2ccccc2cc1C(=O)OCC(=O)c1c(N)n(C)c(=O)n(C)c1=O`?
BH1578 lux ind: 2; GDH-TPI counter-1: 6; FBA Mtb inh: 28*; CCHFV vOTU inh: -24; Mtb FBA confirm: 178*; GDH-TPI counter-2: 142*

Results for CC(C)OC(=O)c1cc2c(ccn2-c2ccc(F)cc2)n1CC(=O)N1CCN(C(=O)c2ccco2)CC1 ?
BH1578 lux ind: 2; GDH-TPI counter-1: 13; FBA Mtb inh: 36*; CCHFV vOTU inh: 11; Mtb FBA confirm: active; GDH-TPI counter-2: active

How did O=C(N/N=C/c1ccc2c(c1)OCO2)c1cc2ccccc2o1 do in these assays?
BH1578 lux ind: inactive; GDH-TPI counter-1: 6; FBA Mtb inh: 0; CCHFV vOTU inh: -5

Results for COc1ccc2cc(C(=O)NCc3ccccc3)c(=O)oc2c1 ?
BH1578 lux ind: inactive; GDH-TPI counter-1: 16; FBA Mtb inh: 33*; CCHFV vOTU inh: -47; Mtb FBA confirm: 65*; GDH-TPI counter-2: 50*

Results for CCCN(CCC)C(=O)C(CCC(=O)O)NC(=O)c1ccccc1 (stereo not given) ?
BH1578 lux ind: -3; GDH-TPI counter-1: -13; FBA Mtb inh: -1; CCHFV vOTU inh: 2

How did COC(=O)C[C@H]1CC[C@H]2[C@H](COc3ccc(NC(=O)c4ccccc4F)cc3C(=O)N2C)O1 do in these assays?
CCHFV vOTU inh: 2

What do the screens show for `CC(=O)N1CCC2(CC1)CC(=O)c1cc(OCC(=O)NCc3ccc(C)cc3)ccc1O2`?
BH1578 lux ind: 0; GDH-TPI counter-1: 3; FBA Mtb inh: 51*; CCHFV vOTU inh: -106; Mtb FBA confirm: -6; GDH-TPI counter-2: -4

Results for CCC(=O)NC(=S)Nc1ccc(NC(=O)COc2ccc(Cl)c(C)c2)cc1 ?
BH1578 lux ind: 0; GDH-TPI counter-1: 17; FBA Mtb inh: 0; CCHFV vOTU inh: 14

How did CN1c2ccccc2-c2nc3ccccc3n2C1c1ccncc1 (stereo not given) do in these assays?
BH1578 lux ind: inactive; GDH-TPI counter-1: 20; FBA Mtb inh: 12; CCHFV vOTU inh: 8

What do the screens show for `COc1ccc(CCNC(=O)C(=O)c2cn(CC(=O)N3CCOCC3)c3ccccc23)cc1OC`?
BH1578 lux ind: -1; GDH-TPI counter-1: 12; FBA Mtb inh: 27*; CCHFV vOTU inh: 17; Mtb FBA confirm: active; GDH-TPI counter-2: active

Results for OC(c1ccccc1)(c1ccccc1)C1CCN(CCCOc2ccc(C(F)(F)F)cc2)CC1 ?
CCHFV vOTU inh: 24

Results for COC(CNC(=O)CCc1c(C)nc2c(c(C)nn2-c2ccc(C)cc2)c1C)OC ?
BH1578 lux ind: inactive; GDH-TPI counter-1: 19; FBA Mtb inh: 40*; CCHFV vOTU inh: -9; Mtb FBA confirm: -12; GDH-TPI counter-2: -12

How did O=C(CSc1ccc([N+](=O)[O-])cc1)NNC(=O)c1ccccc1F do in these assays?
BH1578 lux ind: -4; GDH-TPI counter-1: 23; FBA Mtb inh: -3; CCHFV vOTU inh: 16

What do the screens show for `Cc1ccc(S(=O)(=O)N2C[C@]3(O)C[C@@H]4C(=O)N(c5ccccc5)C(=O)[C@@H]4C[C@]3(OC(=O)Nc3cccs3)C2)cc1`?
BH1578 lux ind: 0; GDH-TPI counter-1: 11; FBA Mtb inh: 1; CCHFV vOTU inh: 28

Results for Cc1cccc(NC(=O)CC(C)S(=O)(=O)c2ccc3c(c2)NC(=O)CO3)c1C (stereo not given) ?
BH1578 lux ind: inactive; GDH-TPI counter-1: -4; FBA Mtb inh: 0; CCHFV vOTU inh: 2

Results for CC1=C(C(=O)N(C(C)C)C(C)C)CC(CC(=O)NCc2cccc3ccccc23)C(=O)N1CCCN1CCCC1=O (stereo not given) ?
FBA Mtb inh: 2; CCHFV vOTU inh: 6

How did CCOCCCNC(=O)C(NC(=O)c1ccccc1O)c1ccc(C)cc1 (stereo not given) do in these assays?
BH1578 lux ind: inactive; GDH-TPI counter-1: 4; FBA Mtb inh: 42*; CCHFV vOTU inh: -23; Mtb FBA confirm: active; GDH-TPI counter-2: 169*

What do the screens show for `CCN(CCCNC(=O)Cn1ncc2c([nH]c3ccccc32)c1=O)Cc1ccccc1`?
BH1578 lux ind: inactive; GDH-TPI counter-1: 1; FBA Mtb inh: 9; CCHFV vOTU inh: -3

What do the screens show for `CC(=O)COc1ccc2c(-c3cccc([N+](=O)[O-])c3)cc(=O)oc2c1`?
BH1578 lux ind: 0; GDH-TPI counter-1: 5; FBA Mtb inh: 36*; CCHFV vOTU inh: 1; Mtb FBA confirm: 108*; GDH-TPI counter-2: 74*

Results for COc1ccc2oc(C(=O)NCCC(C)C)c(C)c2c1 ?
BH1578 lux ind: inactive; GDH-TPI counter-1: 8; FBA Mtb inh: 22; CCHFV vOTU inh: -11

Results for COC(=O)C1=CN(c2ccc(F)cc2)C=C(C(=O)OC)C1c1ccc(O)cc1 ?
BH1578 lux ind: inactive; GDH-TPI counter-1: 9; FBA Mtb inh: 71*; CCHFV vOTU inh: -83; Mtb FBA confirm: 96*; GDH-TPI counter-2: 82*
